# In PubChem BioAssay (Tox21):
# Several values for one entry are separate records, joined by “and”; a condition that tells them apart may be missing. Equal entries are not always repeated. Results filed as inconclusive are left out. Where a call stands in place of a potency, no number is given. Activity calls are given as the source filed them. Calls follow the shape of the dose curve; as a rule, active = well fitted curve in the direction sought with a large enough effect in the repeat runs; inconclusive = weak or mixed curves; inactive = no such curve, though single readings can be large; an effect the other way counts as inactive or inconclusive.
# Tested on: not listed separately
# Assay: qHTS assay to identify small molecule antagonists of the estrogen related receptor (ERR) signaling pathway from Tox21 library - cell viability counter screen (AID 1224834); also: nearly all actives have a fitted effect of over 30% in size
# Conditions: ERR reporter cells viability, CellTiter-Fluor, 17.5 h; series mostly up to 92.4 µM
# How it was run: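 Fluorescence from CellTiter-Fluor gives the viability read-out, taken 30 min after reagent addition. Before that, ERR cells seeded 6 h earlier were incubated with compounds for 17.5 h at 37 C.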
# Potency is read from the fitted curve at half-maximal effect.
row,SMILES,Potency
1,Brc1ccc(Oc2ccc(Br)cc2Br)c(Br)c1,inactive
2,CC[C@H](C)[C@H]1O[C@]2(C=C[C@@H]1C)C[C@@H]1C[C@@H](C/C=C(\C)[C@@H](O[C@H]3C[C@H](OC)[C@@H](O[C@H]4C[C@H](OC)[C@@H](NC)[C@H](C)O4)[C@H](C)O3)[C@@H](C)/C=C/C=C3\CO[C@@H]4[C@H](O)C(C)=C[C@@H](C(=O)O1)[C@]34O)O2,8.63 µM (active)
3,CSC(=O)c1c(C(F)F)nc(C(F)(F)F)c(C(=O)SC)c1CC(C)C,inactive
4,Oc1cc(Cl)cc(Cl)c1,inactive
5,CNC(C)(C)Cc1ccccc1,inactive
6,CC(C)[C@@H](Nc1ccc(C(F)(F)F)cc1Cl)C(=O)OC(C#N)c1cccc(Oc2ccccc2)c1 (stereo partly drawn),inactive
7,Cc1ccc([N+](=O)[O-])[c]2c1[O][Hg]2,5.31 µM (active)
8,CC(C)N(C(=O)SC/C(Cl)=C/Cl)C(C)C,inactive
9,C[C@]12CC[C@H]3[C@@H](CCC4=CC(=O)CC[C@@H]43)[C@@H]1CC[C@@H]2OC(=O)CCc1ccco1,inactive
10,CNC(=O)O/N=C(\C)C(C)S(C)(=O)=O (stereo not drawn),inactive
11,CC1(C)[C@H](/C=C2\CCSC2=O)[C@@H]1C(=O)OCc1coc(Cc2ccccc2)c1,inactive
12,Fc1ccc(C(OCCN2CCN(CCCc3ccccc3)CC2)c2ccc(F)cc2)cc1,26.6 µM (active)
13,CN(C)c1ccc(N)cc1,23.7 µM (active)
14,CC(C)C(Nc1ccc(C(F)(F)F)cc1Cl)C(=O)OC(C#N)c1cccc(Oc2ccccc2)c1 (stereo not drawn),inactive
15,N#CSCc1ccccc1,inactive
16,Cc1cccc(Cc2cnc[nH]2)c1C,inactive
17,CN(C)C(=S)SSC(=S)N(C)C,339 nM (active) and 433 nM (active) and 473 nM (active)
18,c1csc(-c2ccc(-c3cccs3)s2)c1,inactive
19,COP(=S)(NC(C)C)Oc1ccc(C)cc1[N+](=O)[O-] (stereo not drawn),inactive
20,CCC1(CC)C(=O)N=C(O)NC1=O,inactive

row,SMILES,Potency
1,CC(=O)C(Cl)C(=O)N(C)C (stereo not drawn),inactive
2,CCOC(=O)CCN(SN(C)C(=O)Oc1cccc2c1OC(C)(C)C2)C(C)C,inactive
3,COc1nc(C)nc(NC(=O)NS(=O)(=O)c2ccccc2Cl)n1,inactive
4,c1ccc2nc(N3CCNCC3)ccc2c1,inactive
5,CCCCC(CC)COC(=O)OOC(C)(C)C (stereo not drawn),inactive
6,CCOP(=S)(OCC)Oc1cc(C)nc(N(CC)CC)n1,inactive
7,CC1CCCC1,inactive
8,COc1ccc2c(c1OC)C(=O)O[C@@H]2[C@H]1c2cc3c(cc2CCN1C)OCO3,9.59 µM (active)
9,CN/C(=N\[N+](=O)[O-])NCc1cnc(Cl)s1,inactive
10,CCOP(=O)(Sc1ccccc1)Sc1ccccc1,inactive
11,CCOC(=O)Cc1ccccc1,inactive
12,CNC(=O)Oc1cc(C)cc(C(C)C)c1,inactive
13,O=c1c2ccccc2c(=O)c2c1cc(Cl)c1[nH]c3c([nH]c12)c(Cl)cc1c(=O)c2ccccc2c(=O)c13,inactive
14,CCOP(=S)(OCC)SC(CCl)N1C(=O)c2ccccc2C1=O (stereo not drawn),inactive
15,ClC1=C(Cl)[C@]2(Cl)[C@H]3[C@H]([C@@H]4C=C[C@H]3C4)[C@@]1(Cl)C2(Cl)Cl,inactive
16,[O]=[Cr][O][Cr]=[O],inactive
17,O=Cc1ccccc1,inactive
18,Cc1ccc(C)c2ccccc12,inactive
19,CCNc1nc(NC(C)C(C)C)nc(SC)n1 (stereo not drawn),inactive

# Molecular target: Luciferin 4-monooxygenase (Photinus pyralis) (UniProt P08659)
# Assay: qHTS assay to identify small molecule inhibitors of firefly luciferase (AID 1224835); also: nearly all actives have a fitted effect of over 25% in size
# Conditions: purified P. pyralis luciferase, luminescence inhibition; series mostly up to 115 µM
# How it was run: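 Quantitative HTS format; KM concentrations of both substrates. Purified P. pyralis FLuc activity quantified from luminescence images.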
# Luciferin 4-monooxygenase (Photinus pyralis), sequence (P08659 whole entry, looked up): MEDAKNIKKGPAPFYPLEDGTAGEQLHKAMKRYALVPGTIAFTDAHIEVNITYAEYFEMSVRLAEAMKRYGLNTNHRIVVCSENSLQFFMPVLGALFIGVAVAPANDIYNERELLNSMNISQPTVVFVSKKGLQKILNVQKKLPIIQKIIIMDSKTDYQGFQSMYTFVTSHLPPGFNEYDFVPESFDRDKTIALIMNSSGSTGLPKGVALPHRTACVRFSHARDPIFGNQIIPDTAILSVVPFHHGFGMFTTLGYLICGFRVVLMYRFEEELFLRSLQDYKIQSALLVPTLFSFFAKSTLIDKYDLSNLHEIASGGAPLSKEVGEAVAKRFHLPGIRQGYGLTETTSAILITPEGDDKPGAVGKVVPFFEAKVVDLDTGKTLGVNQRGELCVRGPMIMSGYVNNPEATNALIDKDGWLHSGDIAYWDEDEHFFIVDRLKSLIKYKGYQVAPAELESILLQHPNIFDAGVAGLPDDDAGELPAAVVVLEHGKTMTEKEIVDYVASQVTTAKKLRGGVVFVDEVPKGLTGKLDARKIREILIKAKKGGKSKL
row,SMILES,Potency
1,Brc1ccc(Oc2ccc(Br)cc2Br)c(Br)c1,35.6 µM (active)
2,CC[C@H](C)[C@H]1O[C@]2(C=C[C@@H]1C)C[C@@H]1C[C@@H](C/C=C(\C)[C@@H](O[C@H]3C[C@H](OC)[C@@H](O[C@H]4C[C@H](OC)[C@@H](NC)[C@H](C)O4)[C@H](C)O3)[C@@H](C)/C=C/C=C3\CO[C@@H]4[C@H](O)C(C)=C[C@@H](C(=O)O1)[C@]34O)O2,inactive
3,CSC(=O)c1c(C(F)F)nc(C(F)(F)F)c(C(=O)SC)c1CC(C)C,inactive
4,Oc1cc(Cl)cc(Cl)c1,inactive
5,CNC(C)(C)Cc1ccccc1,inactive
6,CC(C)[C@@H](Nc1ccc(C(F)(F)F)cc1Cl)C(=O)OC(C#N)c1cccc(Oc2ccccc2)c1 (stereo partly drawn),inactive
7,Cc1ccc([N+](=O)[O-])[c]2c1[O][Hg]2,17.4 µM (active)
8,CC(C)N(C(=O)SC/C(Cl)=C/Cl)C(C)C,inactive
9,C[C@]12CC[C@H]3[C@@H](CCC4=CC(=O)CC[C@@H]43)[C@@H]1CC[C@@H]2OC(=O)CCc1ccco1,inactive
10,CNC(=O)O/N=C(\C)C(C)S(C)(=O)=O (stereo not drawn),inactive
11,CC1(C)[C@H](/C=C2\CCSC2=O)[C@@H]1C(=O)OCc1coc(Cc2ccccc2)c1,inactive
12,Fc1ccc(C(OCCN2CCN(CCCc3ccccc3)CC2)c2ccc(F)cc2)cc1,inactive
13,CN(C)c1ccc(N)cc1,1.74 µM (active)
14,CC(C)C(Nc1ccc(C(F)(F)F)cc1Cl)C(=O)OC(C#N)c1cccc(Oc2ccccc2)c1 (stereo not drawn),inactive
15,N#CSCc1ccccc1,inactive
16,Cc1cccc(Cc2cnc[nH]2)c1C,inactive
17,CN(C)C(=S)SSC(=S)N(C)C,2.21 µM (active) and 1.26 µM (active) and 1.55 µM (active)
18,c1csc(-c2ccc(-c3cccs3)s2)c1,2.52 µM (active)
19,COP(=S)(NC(C)C)Oc1ccc(C)cc1[N+](=O)[O-] (stereo not drawn),inactive
20,CCC1(CC)C(=O)N=C(O)NC1=O,inactive

row,SMILES,Potency
1,CC(=O)C(Cl)C(=O)N(C)C (stereo not drawn),inactive
2,CCOC(=O)CCN(SN(C)C(=O)Oc1cccc2c1OC(C)(C)C2)C(C)C,inactive
3,COc1nc(C)nc(NC(=O)NS(=O)(=O)c2ccccc2Cl)n1,inactive
4,c1ccc2nc(N3CCNCC3)ccc2c1,inactive
5,CCCCC(CC)COC(=O)OOC(C)(C)C (stereo not drawn),inactive
6,CCOP(=S)(OCC)Oc1cc(C)nc(N(CC)CC)n1,inactive
7,CC1CCCC1,inactive
8,COc1ccc2c(c1OC)C(=O)O[C@@H]2[C@H]1c2cc3c(cc2CCN1C)OCO3,inactive
9,CN/C(=N\[N+](=O)[O-])NCc1cnc(Cl)s1,inactive
10,CCOP(=O)(Sc1ccccc1)Sc1ccccc1,inactive
11,CCOC(=O)Cc1ccccc1,inactive
12,CNC(=O)Oc1cc(C)cc(C(C)C)c1,inactive
13,O=c1c2ccccc2c(=O)c2c1cc(Cl)c1[nH]c3c([nH]c12)c(Cl)cc1c(=O)c2ccccc2c(=O)c13,56.4 µM (active)
14,CCOP(=S)(OCC)SC(CCl)N1C(=O)c2ccccc2C1=O (stereo not drawn),inactive
15,ClC1=C(Cl)[C@]2(Cl)[C@H]3[C@H]([C@@H]4C=C[C@H]3C4)[C@@]1(Cl)C2(Cl)Cl,inactive
16,[O]=[Cr][O][Cr]=[O],inactive
17,O=Cc1ccccc1,inactive
18,Cc1ccc(C)c2ccccc12,inactive
19,CCNc1nc(NC(C)C(C)C)nc(SC)n1 (stereo not drawn),inactive
